From PubChem BioAssay AID602144 (Vanderbilt Specialized Chemistry Center, 2011)
Values without a mark were called inactive. Calls of active or inactive are those of the source. Cut-off read from the data, not from the text of the source: active = remaining activity below about 50%; inactive = the rest.

Biological target: Phospholipase D1 (Homo sapiens) (UniProt Q13393)
Experiment: PLD1 inhibitors in cells, Calu-1 cells, single concentration (AID 602144);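 note: tested at 200 nM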
Conditions: cellular PLD1 activity, stronger effect = lower value

Chain of Phospholipase D1 (Homo sapiens) (Q13393 whole entry, looked up): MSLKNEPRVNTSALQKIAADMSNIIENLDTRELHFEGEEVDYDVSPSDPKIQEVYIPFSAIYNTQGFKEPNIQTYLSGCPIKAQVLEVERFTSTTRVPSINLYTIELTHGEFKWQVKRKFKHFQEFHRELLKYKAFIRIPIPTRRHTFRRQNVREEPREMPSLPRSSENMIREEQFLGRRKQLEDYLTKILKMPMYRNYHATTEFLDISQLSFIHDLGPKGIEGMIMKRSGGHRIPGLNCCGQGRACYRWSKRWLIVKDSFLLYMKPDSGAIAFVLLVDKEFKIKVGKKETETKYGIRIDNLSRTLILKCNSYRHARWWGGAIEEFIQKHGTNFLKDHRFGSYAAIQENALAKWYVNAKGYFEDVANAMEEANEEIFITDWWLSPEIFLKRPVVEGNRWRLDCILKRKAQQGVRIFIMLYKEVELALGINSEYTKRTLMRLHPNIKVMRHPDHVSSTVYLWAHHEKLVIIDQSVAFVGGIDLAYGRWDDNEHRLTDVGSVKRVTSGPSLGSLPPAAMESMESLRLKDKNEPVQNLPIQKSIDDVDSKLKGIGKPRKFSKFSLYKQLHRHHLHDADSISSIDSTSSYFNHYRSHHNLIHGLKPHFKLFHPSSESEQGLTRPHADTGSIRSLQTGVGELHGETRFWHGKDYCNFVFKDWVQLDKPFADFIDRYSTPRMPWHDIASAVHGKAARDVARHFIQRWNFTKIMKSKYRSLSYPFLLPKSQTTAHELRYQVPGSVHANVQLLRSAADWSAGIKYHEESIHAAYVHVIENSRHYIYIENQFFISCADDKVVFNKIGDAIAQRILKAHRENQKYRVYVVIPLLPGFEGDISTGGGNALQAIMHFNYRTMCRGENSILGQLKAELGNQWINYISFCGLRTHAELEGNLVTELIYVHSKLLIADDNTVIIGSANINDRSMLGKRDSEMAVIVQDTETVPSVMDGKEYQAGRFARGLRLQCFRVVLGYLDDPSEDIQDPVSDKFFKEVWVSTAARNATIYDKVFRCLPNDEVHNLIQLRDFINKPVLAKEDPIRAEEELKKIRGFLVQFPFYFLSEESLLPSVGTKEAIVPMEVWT
Chain of Phospholipase D1 (Homo sapiens) (Q13393 whole entry, looked up): as above

**Q.** With `O=C1c2ccccc2C(=O)N1CCCN1CCC(n2c(=O)[nH]c3cc(Cl)ccc32)CC1` as the compound, how does the remaining activity read?
**A.** 67.5%

**Q.** `C[C@H](N)CN1CCC(c2nc3ccccc3n2C)CC1` (tested in a mixture with another compound) was tested. Which remaining activity did it give?
**A.** 88.8%

**Q.** Which remaining activity does the source give for `O=C(NCCN1CCC(C(=O)Nc2ccccc2)CC1)c1ccc2ccccc2c1` here?
**A.** 102%

**Q.** How did the remaining activity turn out when `O=c1[nH]c2ccccc2n1C1CCN(CCNC(=S)Nc2ccccc2F)CC1` was run?
**A.** 109%

**Q.** How did the remaining activity turn out when `C[C@@H](CN1CCC(n2c(=O)[nH]c3cc(-c4ccccc4)ccc32)CC1)NC(=O)[C@H]1C[C@@H]1c1ccccc1` was run?
**A.** 67.4%

**Q.** With `Cc1ccc(S(=O)(=O)NCCN2CCC(n3c(=O)[nH]c4ccccc43)CC2)cc1` as the compound, how does the remaining activity read?
**A.** 104%

**Q.** With `O=C(NCCN1CCC2(CC1)CCN(c1ccccc1)C2=O)c1ccc2ccccc2c1` as the compound, how does the remaining activity read?
**A.** 113%

**Q.** How did the remaining activity turn out when `O=C(NCCN1CCC(n2c(=O)[nH]c3cc(Cl)ccc32)CC1)c1ccc(Cl)cc1` was run?
**A.** 7.16% (active)

**Q.** `O=C(NCCN1CCC(n2c(=O)[nH]c3ccccc32)CC1)C(c1ccccc1)(c1ccccc1)c1ccccc1` was tested. Which remaining activity did it give?
**A.** 99%

**Q.** `COc1cccc(C(=O)NCCN2CCC(n3c(=O)[nH]c4ccccc43)CC2)n1` was tested. Which remaining activity did it give?
**A.** 39.7% (active)

**Q.** How did the remaining activity turn out when `C[C@@H](CN1CCC(n2c(=O)[nH]c3ccccc32)CC1)NC(=O)c1cccnc1` was run?
**A.** 41.1% (active)

**Q.** Which remaining activity does the source give for `O=C(NCCN1CCC(n2c(=O)[nH]c3ccccc32)CC1)c1cc2ccc3ccccc3c2c2ccccc12` here?
**A.** 76.6%

**Q.** `C[C@@H](CN1CCC(n2c(=O)[nH]c3ccccc32)CC1)NC(=O)c1ccc(F)c(F)c1` was tested. Which remaining activity did it give?
**A.** 21.3% (active)
